# From the supplement of paper PMC4188521
# Compound: CCc1cnn2c(NCc3ccc[n+]([O-])c3)cc(N3CCCC[C@H]3CCO)nc12 [dinaciclib]
# Experiment: cell viability remaining relative to DMSO control; higher = less cytotoxic (more viable cells)
# Details: 100 nM; 24 h
# Protocol: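 Solid tumor cell lines were treated with dinaciclib (100 nM) for 24 hr. Viability was measured by CellTiter-Glo ATP luminescence and expressed as % of DMSO-treated control wells (mean of 2-6 plates, triplicate wells per plate).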
row,Target,cell viability remaining
1,SNU423,36.7%
2,769P,57.5%
3,HT29,57.8%
4,SKMEL30,62.5%
5,C32,83%
6,LS180,85.7%
7,SKMEL1,68.9%
8,RKN,55.6%
9,RMGI,83.4%
10,OVISE,94.6%
11,H661,34.6%
12,BXPC3,29.4%
13,ESS1,73.5%
14,TOV112D,16%
15,COLO205,22.4%
16,MG63,86.8%
17,CAL120,76.8%
18,COLO800,36.9%
19,OE19,77.7%
20,HS695T,72.9%

row,Target,cell viability remaining
1,SKNFI,24.1%
2,DAOY,23.4%
3,CAL54,78.9%
4,HS940T,78.6%
5,OVSAHO,61.8%
6,COLO320DM,17.1%
7,SNU5,69.5%
8,H2228,36.4%
9,TYKNU,83.8%
10,SKOV3,81.1%
11,NCI-H322,69.1%
12,MFE296,47.4%
13,HEC108,63%
14,ACHN,72.1%
15,AGS,46.7%
16,NCI-H1395,36%
17,KLE,91.8%
18,EFO21,93.6%
19,DLD1,46.8%
20,LOVO,88.9%
